Measured values as given in PubChem BioAssay (Tox21).
Records with an inconclusive call do not appear. Entries that show only a call come without a potency. Values without a mark were called inactive. The source made the active and inactive calls. Calls follow the shape of the dose curve; as a rule, active = well fitted cell-killing curve with a large enough effect in the repeat runs; inconclusive = weak or mixed curves, or effect the other way; inactive = flat fitted curve, though single readings scatter.

Tests used:
[1] = cAMP Responsive Elements (CRE) small molecule antagonists, cell-based qHTS assay: qHTS cell viability counter screen (AID 2060913); also: nearly all actives have a fitted effect of over 40% in size
In short: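 Steps: cells plated and held 18 hrs at 37 C/5% CO2; compounds and NKH477 (0.25 uM final) added; 3 hrs incubation; reporter substrate read; CellTiter-Glo added to measure cytotoxicity by luminescence.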

[2] = cAMP Responsive Elements (CRE) small molecule agonists, cell-based qHTS assay: qHTS cell viability counter screen (AID 2060914); also: nearly all actives have a fitted effect of over 50% in size
In short: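 Luminescence read-out (CellTiter-Glo, 30 min RT) of ATP-based viability in CRE-bla HEK 293T cells, run in the same wells as the β-lactamase reporter assay after 3 h compound treatment at 37 °C.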
Potency is read from the fitted curve at half-maximal effect.

Row | Compound | Potency [1] | Potency [2] | viability change, negative = cytotoxic [1] | activity change, negative = cytotoxicity [2]
1 | CN(C)C(=O)CNC(=O)Cc1ccccc1 | inactive | inactive | – | –
2 | Clc1cccnc1 | inactive | inactive | – | –
3 | Cc1cccc(C(C)(C)C)c1O | inactive | inactive | – | –
4 | O=C1CCCCCCCCCCCCCC1 | inactive | inactive | – | –
5 | N#Cc1ccccc1C#N | inactive | inactive | – | –
6 | O=[N+]([O-])C1(Br)COCOC1 | inactive | inactive | – | –
7 | CC1=C(/C=C/C(C)=C\C=C\C(C)=C\C(=O)O)C(C)(C)CCC1 | inactive | inactive | – | –
8 | CC(C)c1ccccc1C(C)C | inactive | inactive | – | –
9 | CC1(C)C(=O)C(C)(C)C1=O | inactive | inactive | – | –
10 | CC(=O)O[C@H](CC(=O)[O-])C[N+](C)(C)C | inactive | inactive | – | –
11 | CC(C)(C(=O)O)c1ccc(C(O)CCCN2CCC(C(O)(c3ccccc3)c3ccccc3)CC2)cc1 (stereo unspecified) | inactive | inactive | – | –
12 | CCCCc1ccc2nc(NC(=O)OC)[nH]c2c1 | inactive | inactive | – | –
13 | Cc1ncsc1CCO | inactive | inactive | – | –
14 | CCCCCCCC/C=C\CCCCCCCC(=O)O | inactive | inactive | – | –
15 | Cc1cn([C@H]2C[C@H](N=[N+]=[N-])[C@@H](CO)O2)c(=O)[nH]c1=O | inactive | inactive | – | –
16 | OCCNCc1ccccc1 | inactive | inactive | – | –
17 | O=Cc1ccc(CO)o1 | inactive | inactive | – | –
18 | CCC(=O)O[C@H]1[C@H](O[C@@H]2[C@@H](C)[C@H](O[C@H]3C[C@@](C)(OC)[C@@H](O)[C@H](C)O3)[C@@H](C)C(=O)O[C@H](CC)[C@@](C)(O)[C@H](O)[C@@H](C)C(=O)[C@H](C)C[C@@]2(C)O)O[C@H](C)C[C@@H]1N(C)C | inactive | inactive | – | –
19 | CC(CCO)CCCC(C)(C)O (stereo unspecified) | inactive | inactive | – | –
20 | CCC(C(=O)OCCN(CC)CC)c1ccccc1 (stereo unspecified) | inactive | inactive | – | –
21 | O=C(c1ccc(O)cc1)c1ccc(Cl)cc1 | inactive | inactive | – | –
22 | O=[Si]=O | inactive | inactive | – | –
23 | CC(=O)/C=C/C1C(C)=CCC(C)C1(C)C (stereo unspecified) | inactive | inactive | – | –
24 | N[C@@H](C(=O)N[C@@H]1C(=O)N2C(C(=O)O)=C(Cl)CS[C@H]12)c1ccccc1 | – | – | 0.002% [at 8.39 µM] | 8.3% [at 8.39 µM]
25 | Nc1c2ccccc2nc2ccccc12 | inactive | inactive | – | –
26 | N#CCc1cccc(C(F)(F)F)c1 | inactive | inactive | – | –
27 | C[n+]1ccccc1/C=N/O | inactive | inactive | – | –

Row | Compound | Potency [1] | Potency [2] | viability change, negative = cytotoxic [1] | activity change, negative = cytotoxicity [2]
28 | Cc1ccc(O)cn1 | inactive | inactive | – | –
29 | CC(COC(=O)c1ccccc1)OC(=O)c1ccccc1 (stereo unspecified) | inactive | inactive | – | –
30 | [O-][n+]1cccc(CO)c1 | inactive | inactive | – | –
31 | CNCCCC12CCC(c3ccccc31)c1ccccc12 | inactive | inactive | – | –
32 | O=C(CS)Nc1ccccc1 | inactive | inactive | – | –
33 | CCC(CC)Nc1ccc(C)c(C)c1 | inactive | inactive | – | –
34 | O=C(O)P(=O)(O)O | inactive | inactive | – | –
35 | CN1Cc2cc(C(=O)N3CCC(C4CCNCC4)CC3)ccc2N[C@@H](CC(=O)O)C1=O | inactive | inactive | – | –
36 | O=C(O)c1cccc(C(=O)O)n1 | inactive | inactive | – | –
37 | O=C(O)c1cccc([N+](=O)[O-])c1 | inactive | inactive | – | –
38 | Nc1ccc(F)cc1F | inactive | inactive | – | –
39 | COC(C)(C)CCO | inactive | inactive | – | –
40 | O=C1CCC(=O)N1Cl | inactive | inactive | – | –
41 | Oc1cc2ccccc2c2ccccc12 | 13.7 µM (active) | 13.7 µM (active) | – | –
42 | CC(CN(C)C)C(C)(O)Cc1ccc(Cl)cc1 (stereo unspecified) | inactive | inactive | – | –
43 | C[C@@H]1O[C@@H](OC[C@H]2O[C@@H](Oc3c(-c4ccc(O)c(O)c4)oc4cc(O)cc(O)c4c3=O)[C@H](O)[C@@H](O)[C@@H]2O)[C@H](O)[C@H](O)[C@H]1O | inactive | inactive | – | –
44 | CC12CCCC=C1C(=O)OC2=O (stereo unspecified) | inactive | inactive | – | –
45 | CC(Cl)COP(=O)(OCC(C)Cl)OCC(C)Cl (stereo unspecified) | inactive | inactive | – | –
46 | CC(C)=CCC/C(C)=C/CC/C(C)=C/CO | inactive | inactive | – | –
47 | BrCCCCCBr | inactive | inactive | – | –
48 | CCCCCCC(CO)CCCC (stereo unspecified) | inactive | inactive | – | –
49 | COC(=O)C1=C(C)NC(C)=C(C(=O)OCCN2CCN(C(c3ccccc3)c3ccccc3)CC2)C1c1cccc([N+](=O)[O-])c1 (stereo unspecified) | inactive | inactive | – | –
50 | CCc1c(Br)c(Br)c(Br)c(Br)c1Br | inactive | inactive | – | –
51 | c1ccc2[nH]ccc2c1 | inactive | inactive | – | –
52 | Nc1nc2ccccc2n1Cc1ccc(F)cc1 | inactive | inactive | – | –
53 | CCCCOC(=O)C(C)OC(=O)CCC (stereo unspecified) | inactive | inactive | – | –
